Measurements from PubChem BioAssay (NCI).
Where “and” joins values, the source holds several entries; their conditions need not be identical. Equal values may be shown once. Compounds without any hit were thinned out: in the full panel of roughly 79,000, 15% have a hit. Calls of active or inactive are those of the source. Cut-off read from the data, not from the text of the source: active = growth inhibition above about 70%; inactive = the rest.

Experiments:
[1] = NCI Yeast Anticancer Drug Screen. Data for the rad52 strain (AID 147);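 note: 0% = growth of vehicle-treated control cultures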; conditions: S. cerevisiae rad52 mutant growth inhibition, stronger effect = higher value
Summary of the method: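 Here a repair-compromised yeast strain receives each compound; its growth is then quantified and normalised to vehicle-only controls.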

[2] = NCI Yeast Anticancer Drug Screen. Data for the wt1 strain (AID 149);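 note: 0% = growth of vehicle-treated wt1 cultures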; conditions: S. cerevisiae wt1 strain (SPY 50644) growth inhibition, stronger effect = higher value
Summary of the method: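 Measured: growth of wt1 yeast under compound versus vehicle treatment, reported as inhibition.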

[3] = NCI Yeast Anticancer Drug Screen. Data for the rad50EPP+ strain (AID 151);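 note: 0% = growth of vehicle-treated control cultures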; conditions: S. cerevisiae rad50 mutant strain, stronger effect = higher value
Summary of the method: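 Read-out is yeast growth inhibition relative to vehicle; cells used were the rad50EPP+ strain.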

[4] = NCI Yeast Anticancer Drug Screen. Data for the mgt1 strain (AID 153); conditions: S. cerevisiae mgt1 mutant growth inhibition, stronger effect = higher value
Summary of the method: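 Measured: inhibition of mgt1 yeast growth by compound, normalized to vehicle-treated cultures.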

[5] = NCI Yeast Anticancer Drug Screen. Data for the rad50 strain (AID 155);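 note: 0% = growth of vehicle-only cultures of the same strain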; conditions: S. cerevisiae rad50 strain growth inhibition, stronger effect = higher value
Summary of the method: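 Growth of the mutant yeast was measured after compound exposure and referenced to vehicle-treated cultures.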

[6] = NCI Yeast Anticancer Drug Screen. Data for the mec2-1 strain (AID 157); conditions: S. cerevisiae mec2-1 strain, stronger effect = higher value
Summary of the method: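 Using mec2-1 yeast: add compound, measure growth, express inhibition versus vehicle-treated cultures.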

[7] = NCI Yeast Anticancer Drug Screen. Data for the rad14 strain (AID 159);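 note: 0% = growth of vehicle-treated control cultures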; conditions: S. cerevisiae rad14 strain growth inhibition, stronger effect = higher value
Summary of the method: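 Here, inhibition of yeast growth was measured after compound exposure, using a strain with a genetic defect in DNA damage repair and vehicle-treated cultures as the reference.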

[8] = NCI Yeast Anticancer Drug Screen. Data for the sgs1 mgt1 strain (AID 161);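 note: 0% = growth of cultures given vehicle only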; conditions: S. cerevisiae sgs1 mgt1 strain, stronger effect = higher value
Summary of the method: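 This yeast growth screen uses a strain with defined DNA-repair lesions; compound-treated growth is compared with vehicle-treated growth.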

[9] = NCI Yeast Anticancer Drug Screen. Data for the CLN2oe strain (AID 163);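 note: 0% = growth of vehicle-only control cultures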; conditions: S. cerevisiae CLN2oe strain, stronger effect = higher value
Summary of the method: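 Whole-cell yeast growth assay. A strain engineered for altered cell-cycle control received compound, and inhibition relative to vehicle-treated cultures was recorded.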

[10] = NCI Yeast Anticancer Drug Screen. Data for the cln2 rad14 strain (AID 165);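 note: 0% = growth equal to vehicle treated cultures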; conditions: S. cerevisiae cln2 rad14 strain, stronger effect = higher value
Summary of the method: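 Yeast strain cln2 rad14, bearing defects in cell cycle control and DNA repair, serves as the test system; values reflect growth inhibition compared with vehicle.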

[11] = NCI Yeast Anticancer Drug Screen. Data for the bub3 strain (AID 167); conditions: S. cerevisiae bub3 mutant strain, stronger effect = higher value
Summary of the method: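 Whole-cell yeast assay. The mutant strain was incubated with compounds, and growth inhibition was determined by comparison with vehicle-treated cells.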

[12] = NCI Yeast Anticancer Drug Screen. Data for the wt2 strain (AID 169);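 note: 0% = growth of vehicle-treated yeast cultures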; conditions: S. cerevisiae wt2 strain growth inhibition, stronger effect = higher value
Summary of the method: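 Treated yeast vs. vehicle-treated yeast: growth inhibition determined.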

[13] = NCI Yeast Anticancer Drug Screen. Data for the mlh1 strain (AID 171);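 note: 0% = growth of vehicle-treated control cultures of the same strain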; conditions: S. cerevisiae mlh1 strain growth inhibition, stronger effect = higher value
Summary of the method: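 A yeast strain with a defined genetic lesion serves as the test organism. Cultures receive compound or vehicle, and growth is measured.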

[14] = NCI Yeast Anticancer Drug Screen. Data for the sgs1 strain (AID 173);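 note: 0% = growth of vehicle-only control cultures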; conditions: S. cerevisiae sgs1 mutant, stronger effect = higher value
Summary of the method: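 A genetically defined yeast mutant is incubated with the test compound, and its growth is compared to that of the same strain given vehicle.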

[15] = at 5.0 µM (retest, dose inferred, filed as 0.5)
[16] = at 50.0 µM (retest, dose inferred, filed as 5.0)

Measured: growth inhibition

CN(C)CCOC1(Cc2ccc(Cl)cc2Cl)CCC(C(C)(C)C)CC1 (stereo not given)
active: [1]; at 11.0 µM 99% and 98% | [1]; at 33.0 µM 99% | [1]; at 100.0 µM 99% and 97% | [2]; at 11.0 µM 98% and 86% | [2]; at 33.0 µM 99% | [2]; at 100.0 µM 100% and 99% | [3]; at 11.0 µM 91% and 94% | [3]; at 33.0 µM 98% and 92% | [3]; at 100.0 µM 99% | [4]; at 11.0 µM 99% | [4]; at 33.0 µM 100% and 99% | [4]; at 100.0 µM 100% and 99% | [5]; at 11.0 µM 99% | [5]; at 33.0 µM 99% | [5]; [16] 100% | [5]; at 50.0 µM 98.8% and 99.2% | [5]; at 100.0 µM 99% | [6]; at 11.0 µM 99% | [6]; at 33.0 µM 100% and 99% | [6]; [16] 100% | [6]; at 50.0 µM 99.5% | [6]; at 100.0 µM 100% and 99% | [7]; at 11.0 µM 99% | [7]; at 33.0 µM 99% | [7]; at 100.0 µM 100% and 99% | [8]; [16] 100% | [8]; at 50.0 µM 99.5% and 99.7% | [9]; at 11.0 µM 99% and 81% | [9]; at 33.0 µM 98% | [9]; at 100.0 µM 97% and 99% | [10]; [16] 100% | [10]; at 50.0 µM 99.1% and 97.9% | [11]; at 11.0 µM 99% and 98% | [11]; at 33.0 µM 99% and 98% | [11]; [16] 100% | [11]; at 50.0 µM 99.2% and 95.8% | [11]; at 100.0 µM 99% | [12]; at 11.0 µM 99% | [12]; at 33.0 µM 100% and 99% | [12]; at 100.0 µM 100% | [13]; at 11.0 µM 99% | [13]; at 33.0 µM 100% and 99% | [13]; at 100.0 µM 100% and 99% | [14]; at 11.0 µM 99% | [14]; at 33.0 µM 100% and 99% | [14]; at 100.0 µM 100% and 99%
inactive: [1]; at 1.2 µM 1% and -3% | [1]; at 3.7 µM 1% and 0% | [2]; at 1.2 µM 0% and -4% | [2]; at 3.7 µM -4% and -6% | [3]; at 1.2 µM -9% and -10% | [3]; at 3.7 µM -50% and -53% | [4]; at 1.2 µM 0% and -3% | [4]; at 3.7 µM 14% and 19% | [5]; at 1.2 µM 1% and -4% | [5]; at 3.7 µM 3% | [5]; [15] 48% and 22% | [6]; at 1.2 µM -5% and -2% | [6]; at 3.7 µM -4% and 5% | [6]; [15] 49% and 21% | [7]; at 1.2 µM -3% and -1% | [7]; at 3.7 µM 11% and 18% | [8]; [15] 64% and 58% | [9]; at 1.2 µM -9% and -8% | [9]; at 3.7 µM -8% | [10]; [15] 40% and 16% | [11]; at 1.2 µM -8% and -3% | [11]; at 3.7 µM 0% and -2% | [11]; [15] 8% and 15% | [12]; at 1.2 µM -1% and -3% | [12]; at 3.7 µM 3% and 8% | [13]; at 1.2 µM 0% and -1% | [13]; at 3.7 µM 6% and 14% | [14]; at 1.2 µM -1% | [14]; at 3.7 µM 11% and 26%

CCCCCCCCCCCC1N=C(N)NC(CCCO)=C1C(=O)OC (stereo not given)
active: [1]; at 3.7 µM 99% | [1]; at 11.0 µM 99% | [1]; at 33.0 µM 99% | [1]; at 100.0 µM 99% | [2]; at 3.7 µM 99% | [2]; at 11.0 µM 99% | [2]; at 33.0 µM 99% | [2]; at 100.0 µM 99% | [3]; at 3.7 µM 81% | [3]; at 11.0 µM 99% | [3]; at 33.0 µM 99% | [3]; at 100.0 µM 98% | [4]; at 3.7 µM 99% | [4]; at 11.0 µM 100% | [4]; at 33.0 µM 99% | [4]; at 100.0 µM 99% | [5]; at 3.7 µM 99% | [5]; at 11.0 µM 99% | [5]; at 33.0 µM 99% | [5]; [16] 100% | [5]; at 50.0 µM 89.2% | [5]; at 100.0 µM 99% | [6]; at 3.7 µM 99% | [6]; at 11.0 µM 99% | [6]; at 33.0 µM 99% | [6]; [16] 99% | [6]; at 50.0 µM 91.8% | [6]; at 100.0 µM 99% | [7]; at 1.2 µM 72% | [7]; at 3.7 µM 99% | [7]; at 11.0 µM 99% | [7]; at 33.0 µM 99% | [7]; at 100.0 µM 99% | [8]; [16] 99% | [8]; at 50.0 µM 88.4% | [9]; at 3.7 µM 99% | [9]; at 11.0 µM 99% | [9]; at 33.0 µM 99% | [9]; at 100.0 µM 99% | [10]; [16] 100% | [10]; at 50.0 µM 90.8% | [11]; at 3.7 µM 99% | [11]; at 11.0 µM 99% | [11]; at 33.0 µM 98% | [11]; [16] 99% | [11]; at 50.0 µM 91.5% | [11]; at 100.0 µM 98%
inactive: [1]; at 1.2 µM 5% | [2]; at 1.2 µM 15% | [3]; at 1.2 µM 32% | [4]; at 1.2 µM 46% | [5]; at 1.2 µM 28% | [5]; [15] 28% | [6]; at 1.2 µM 12% | [6]; [15] 7% | [8]; [15] 65% | [9]; at 1.2 µM 16% | [10]; [15] 21% | [11]; at 1.2 µM 11% | [11]; [15] 6%
